# Experimental data from PubChem BioAssay AID651899 (Broad Institute, 2012).
# Measured potencies and affinities stand elsewhere. Calls of active or inactive are those of the source. The rule behind the calls is not given here.
# Test: HEK293 cell viability loss – plate reader, cherry-pick, cytotoxicity control, dose response (AID 651899);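 note: cells exposed to compound for 48 hours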
# Settings: series mostly up to 26 µM
row,SMILES,outcome
1,COc1ccc2c(c1)c(C(=O)CN1CCC3(CC1)OCCO3)c(C)n2Cc1ccccc1,inactive
2,Cc1nc2nc(SCC(=O)N3CCC4(CC3)OCCO4)nn2c(C)c1Cc1ccccc1,inactive
3,CCc1nc2ccc(Br)cc2c(=O)n1-c1ccccc1C(F)(F)F,inactive
4,COc1cc2c3cc1Oc1cc(ccc1O)C[C@@H]1c4c(cc(OC)c(O)c4Oc4cccc(c4)C[C@@H]3N(C)CC2)CC[N+]1(C)C,inactive
5,CC(=O)N1CCN(c2ccc([N+](=O)[O-])cc2C=C2C(=O)NC(=O)NC2=O)CC1,inactive
6,O=c1[nH]c(N2CCN(Cc3ccc4c(c3)OCO4)CC2)nc2c1CCC2,inactive
7,O=[N+]([O-])c1ccc(C[n+]2c(-c3ccccc3)cc(-c3ccccc3)cc2-c2ccccc2)cc1,inactive
